# Bioassay records from PubChem BioAssay.
# Rows were chosen to be rich in hits. Some 3% of all compounds tested hit in one or more screens of this group.
# pS6 MEF inh = reduces mTORC1 signaling in Tsc2 and p53 null MEF cells; Tsc2-/- p53-/- MEF, phospho-rpS6 immunofluorescence/PI, 24 h; Potency, µM (doses to about 38.3 µM), for inactives: at the highest dose activity change, negative = inhibition, hits mostly inhibitors; actives 0.78% (n = 44,000); AID 493208;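 also: plate controls were DMSO for no effect and rapamycin for full effect; nearly all actives have a fitted effect of over 50% in size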
#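 Tsc2-/-, p53-/- mouse embryonic fibroblasts (empty-vector line) exposed to compound 24 hrs at 37 C, fixed, immunostained for phospho-rpS6 and counterstained with propidium iodide. Acumen laser scanning gives % positive cells from Alexa 488/PI ratio, thresholded using 7.5 nM rapamycin; PI count gives viability.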
# S16 viability = S16 Schwann cell cytotoxicity; actives 0.48% (n = 43,000); S16 Pmp22-F2sN Schwann cells viability, CellTiter-Glo, 24 h; Potency, µM (doses to about 57.5 µM), inactives show at the top dose activity change, negative = cytotoxicity, usual class: cytotoxic; also: nearly all actives have a fitted effect of over 65% in size
#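 CellTiter-Glo counter-screen, qHTS, 1536-well. Cells: S16(c9) Pmp22-F2sN, 500-1,000/well in DMEM + 10% FBS. Cpd 23 nL pin transfer, 24 h, 37C/5% CO2. Read: luminescence, CCD imager.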
# PMP22 txn = modulates PMP22 transcription in S16 Schwann cells; S16 Pmp22-F2sN Schwann cells (luciferase reporters placed in the Pmp22 gene), FLuc/NLuc coincidence luminescence, 24 h; Potency, µM (series often up to 57.5 µM), for inactives: top-dose activity change, negative = inhibition, actives largely listed as inhibitors; actives 2% (n = 43,000); AID 1508649; active = clear falling dose curves in both reporters; inconclusive = both reporters move, but less clearly or upward; inactive = either reporter flat; the % is the NLuc reporter signal
#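 S16 Schwann cells carrying FLuc/NLuc coincidence reporter in the Pmp22 3' UTR treated with compound 24 h at 37C; FLuc then NLuc luminescence read sequentially by dual-luciferase reagents.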
# OvCa metastasis = inhibitors of ovarian cancer cell adhesion and invasion in omental model; SKOV3ip1-GFP adhesion/invasion on 3D omental model, fluorescence; Potency, µM (titrated, usually from 45.8 µM), without a hit: top-dose activity change, negative = inhibition, hits mostly inhibitors; actives 0.1% (n = 46,000); AID 1963576;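 also: plate controls were DMSO wells for no effect and tomatine positive control wells for full effect; nearly all actives have a fitted effect of over 65% in size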
#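 qHTS, 4-pt dose (0.36-46 umol/L); SKOV3ip1-GFP, 1,200 cells/well, no FBS; primary omental fibroblast/mesothelial co-culture 48 h pre-grown; 2 h RT + 16 h 37 C; PBS wash, 4% PFA; GFP count 488/509 nm.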
# p53null 39C tox = p53 null cell cytotoxicity, nonpermissive temperature; H1299 p53-null (neo) cells, 39C, ATPlite viability, 24 h; Potency, µM (highest dose often 46.1 µM), for inactives: at the top dose activity, negative = cell killing, hits mostly cytotoxic; actives 0.97% (n = 55,000); AID 904;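 also: 0% = DMSO only and -100% = full killing by 100 µM tamoxifen; nearly all actives have a fitted effect of over 50% in size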
#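 Temperature-shift cytotoxicity format: compound titrations on p53-null or A138V-expressing H1299 cells held 24 hr at 39C, cell ATP then measured, AC50 from Hill model.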
# p53null 32C tox = p53 null cell cytotoxicity, permissive temperature. H1299-neo p53 null cells, ATP luminescence, 24 h, 32C. Potency, µM (highest dose often 46.1 µM), for the others: at the top dose activity change, negative = cytotoxicity, hits mostly cytotoxic. actives 0.62% (n = 55,000). AID 903;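 also: 0% = DMSO only and -100% = full killing by 100 µM tamoxifen; nearly all actives have a fitted effect of over 55% in size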
#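 H1299-neo (p53-null) cells, 600/well, were pre-incubated overnight at 37C, then exposed to compounds at up to 46 uM for 24 hr at 32C. Viability was measured as ATP content by luminescence, and AC50 values came from Hill fits.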
# Active calls of the source: *; i = inactive; ? = inconclusive; · = no result shown. Unless noted, calls follow the shape of the dose curve; as a rule, active = well fitted curve in the direction sought with a large enough effect; inconclusive = small, poorly fitted or top-dose-only effect, or another doubt; inactive = no such curve, though single readings can be large; an effect the other way counts as inactive or inconclusive. Unless noted, % is scaled to controls: 0 for no effect and ±100 for the full control effect; potency is read from the fitted curve at half-maximal effect.
SMILES,pS6 MEF inh,S16 viability,PMP22 txn,OvCa metastasis,p53null 39C tox,p53null 32C tox
Cc1ccccc1CN1C(=O)C(O)(CC(=O)c2ccccc2)c2cc(Cl)ccc21 (stereo unspecified),12µM*,?,?,?,17%,38%
Cc1cccc(NC(=O)CSc2nnc(-c3ccccc3C)o2)c1,·,·,·,·,10µM*,-20%
Cc1ccc(NC(=O)c2cc(-c3ccc(Br)s3)nc3ccccc23)cc1F,-9%,32µM*,?,-2%,-21%,-12%
CCc1ccc(-n2c(SCc3ccccc3Cl)nc3[nH]ncc3c2=O)cc1,-9%,?,?,?,18µM*,?
Cc1cc(C)c(NC(=O)Cn2c(=O)n(Cc3ccc(C(=O)NCc4ccco4)cc3)c(=O)c3sccc32)c(C)c1,-6%,-6%,?,-2%,10µM*,?
CC1=C(C(=O)Nc2ccc(C)cc2C)C(c2cc(Br)ccc2F)n2ncc(C(=O)Nc3ccc(C)cc3)c2N1 (stereo unspecified),2.9µM*,?,?,i,?,-15%
CCOc1ccc(/C=C/C(=O)Nc2ccc3nc(N(CC)CC)cc(C)c3c2)cc1OC,13µM*,?,?,?,3%,6%
CCCCN1C(=O)C(O)(CC(=O)c2ccc(C(C)(C)C)cc2)c2ccccc21 (stereo unspecified),?,?,?,-12%,20µM*,56%
O=c1c2cc3c(cc2nc2sc(Nc4ccccc4)nn12)OCO3,4%,15%,-4%,-5%,6.3µM*,10µM*
CCN(c1ccccc1)S(=O)(=O)c1nnc(NC(=O)c2cccs2)s1,3%,-18%,-5%,8%,1µM*,1.3µM*
CCOc1ccc(Nc2nc(Nc3ccc(OCC)cc3)nc(N3CCOCC3)n2)cc1,2.3µM*,4%,5%,-8%,0%,2%
Cc1ccc(Cl)cc1NC(=O)c1cnn2c(C(F)F)cc(-c3ccccc3)nc12,-29%,15%,-26%,5%,-2%,-5%
COc1ccc(-c2noc(-c3cccc(OC)c3OC)n2)cc1,-14%,3%,0%,-2%,18µM*,13µM*
O=C(C=Cc1c(C(=O)O)[nH]c2cc(Cl)cc(Cl)c12)Nc1ccccc1,·,·,·,-17%,·,·
CC1C(=O)N2CCCc3cc(S(=O)(=O)Nc4ccc(Br)cc4F)cc1c32 (stereo unspecified),13µM*,-2%,4%,-1%,-2%,1%
O=S(=O)(Nc1cccc(F)c1)c1ccc2[nH]c3c(c2c1)CCCCC3,0%,?,?,-16%,16µM*,37%
CN(C)Cc1cccc(N=C(c2ccccc2)c2c(O)[nH]c3cc(C(=O)N(C)C)ccc23)c1,·,·,·,14%,·,·
CSc1ccc(/C=C/c2nc3ccccc3n2S(=O)(=O)c2ccc(Br)cc2)cc1,-18%,?,?,i,2.5µM*,3.2µM*
CCc1ccc(C(=O)CC2(O)C(=O)N(Cc3ccc(C)cc3)c3ccccc32)cc1 (stereo unspecified),12µM*,-21%,?,i,?,1%
CC1(C)Cc2c(-c3ccccc3)c(-c3ccc(Cl)cc3)c(CC(=O)O)n2C1,·,·,·,-1%,·,·
Cn1c(=O)c(-c2c(Cl)cccc2Cl)cc2cnc(Nc3cccc(C(=O)O)c3)nc21,·,·,·,5%,·,·
CCc1cccc(NC(=O)Cn2c(=O)n(CC(=O)NCCc3ccccc3)c(=O)c3ccccc32)c1,4%,-5%,?,0%,13µM*,13µM*
COc1ccc(N2CCN(C(=O)c3nc(SC)ncc3Cl)CC2)cc1,-6%,4%,-6%,1%,15%,2%
CCNC(=O)Nc1ccc(-c2nc3c(c(N4CCOC[C@H]4C)n2)CCN(C2COC2)C3)cc1,·,·,·,-5%,·,·
COC(=O)[C@H](CCCN=C(N)N)NS(=O)(=O)c1ccc(C)cc1,·,·,·,-4%,·,·
SMILES,pS6 MEF inh,S16 viability,PMP22 txn,OvCa metastasis,p53null 39C tox,p53null 32C tox
CC(C)OC(=O)OCOP(=O)(CO[C@H](C)Cn1cnc2c(N)ncnc21)OCOC(=O)OC(C)C,·,·,·,11%,·,·
O=C(N/N=C/c1sc2ccccc2c1O)c1ccccc1,·,·,·,·,·,7.1µM*
Fc1ccc(-n2ncc3c(N4CCCCCC4)ncnc32)cc1,6%,2%,-3%,i,14µM*,?
C[C@@H]1[C@H](C)CC[C@]2(C(=O)O)CC[C@]3(C)C(=CC[C@@H]4[C@@]5(C)C[C@@H](O)[C@H](O)[C@@](C)(CO)[C@H]5CC[C@]43C)[C@@H]12,·,·,·,-4%,·,·
N#Cc1ccc(COC[C@H]2O[C@@H](n3c(NCc4ccc(Cl)c(Cl)c4)nc4c(N)ncnc43)[C@@H](O)[C@@H]2O)cc1,·,·,·,-20%,·,·
CCOc1ccc(CCNC(=O)CCCn2nc(C)c3sc4ccccc4c3c2=O)cc1OCC,0%,5%,?,i,-23%,?
O=C(NCCc1ccccc1)C(=O)NCC(c1cccnc1)N1CCN(c2ccc(F)cc2)CC1 (stereo unspecified),?,?,?,-2%,11µM*,-4%
Cc1ccc(C(N)=O)cc1Nc1nccc(-c2cn(C(C)C)c3cnccc23)n1,·,·,·,-13%,·,·
Cc1cc(-c2ccc(C)c(S(=O)(=O)N3CCN(c4cccc(C(F)(F)F)c4)CC3)c2)on1,5%,0%,-9%,-12%,6%,-4%
CC[C@@H](C)[C@H](NC(=O)[C@H](CC1CCCCC1)NC(=O)c1ccno1)C(=O)N1CCC2(CCc3ccccc32)CC1,·,·,·,-32%,·,·
Cc1cccc(N2CCN(C(=O)Cn3c(C)c4cnn(-c5ccccc5)c(=O)c4c3C)CC2)c1C,5%,?,12µM*,i,7%,19%
Cc1cccc(C)c1OCCCn1c(CCNC(=O)C2CCCCC2)nc2ccccc21,-1%,-24%,?,11%,16µM*,-4%
CC(C)(C)OC(=O)CN(Cc1ccc(Cl)cc1)Cc1ccc([N+](=O)[O-])s1,·,·,·,3%,·,·
CCOc1ccccc1NC(=O)Nc1ccc2nc(N3CCN(C)CC3)cc(C)c2c1,?,?,?,?,18µM*,?
CC(C)COc1ccc(C(=O)Nc2onc3c2CCCC3)cc1,-6%,?,6%,-5%,13µM*,?
CCOc1ccc(-c2nnc(SCC(=O)NCc3ccc(C)cc3)nc2-c2ccc(OCC)c(OC)c2)cc1OC,0%,-21%,-13%,0%,14%,-2%
